From PubChem BioAssay
NR2F2 inh – blocks human COUP-TFII nuclear receptor; inhibition, % at 8.6 µM; 0.7% of 370,000 active; P24468; HEK293T NGFI-A luciferase reporter, luminescence;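 active means inhibition above a per-plate cutoff, mean inhibition of test wells between control levels plus 3 SD, cut at about 38% in these data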;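 further: cells cotransfected with COUP-TFII expression vector driving the NGFI-A reporter; 0% = median of COUP-TF2 test wells and 100% = reporter-only cells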
697 NFkB inh – inhibitors of the PMA/ionomycin-induced NF-kB reporter in 697 B cells | 0.33% of 330,000 active | 697 B-cell NF-kB luciferase reporter, 16 h | inhibition, % at 4 µM; in the data active means inhibition above about 35%
Gli-Sufu antag – antagonists of Gli-Sufu signaling; Sufu-KO-LIGHT fibroblasts, Gli luciferase reporter luminescence; inhibition, % at 5 µM; 0.74% of 340,000 active;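 active means inhibition above about 55%, limit read from the data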;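 further: 0% = DMSO-treated cells and 100% = wells with medium but no cells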
GalR3 antag – human GalR3 antagonism; O60755; HEK293 GalR3-CNG cAMP membrane potential fluorescence; galR3 body fused to GalR1 C-terminus; inhibition, % at 3 µM; 0.44% of 360,000 active;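 active means inhibition above the screen-wide average plus 3 SD, cut at about 13% in these data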;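 further: forskolin and galanin both at EC90 stimulate the cells; cAMP rise reported by CNG channel membrane potential dye signal; 0% = forskolin plus galanin with DMSO and 100% = forskolin alone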
Target sequence (O60755 1-299 limits assumed): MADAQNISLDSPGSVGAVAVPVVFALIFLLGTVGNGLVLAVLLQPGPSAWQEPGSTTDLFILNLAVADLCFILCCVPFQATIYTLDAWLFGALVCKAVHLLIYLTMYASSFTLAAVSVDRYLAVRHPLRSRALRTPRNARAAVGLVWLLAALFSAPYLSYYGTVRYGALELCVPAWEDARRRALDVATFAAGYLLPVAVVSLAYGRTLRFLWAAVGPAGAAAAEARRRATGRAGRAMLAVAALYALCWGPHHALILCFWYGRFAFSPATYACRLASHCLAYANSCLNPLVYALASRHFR
Jurkat NFkB inh – inhibitors of the PMA/ionomycin-induced NF-kB reporter in Jurkat cells; PMA/ionomycin-induced NF-kB luciferase reporter, luminescence; inhibition, % at 4 µM; 0.53% of 330,000 active; AID 435003; in the data active means inhibition above about 50%
Gal4-VP16 ctr – inhibits VP16 reporter, flagging COUP-TFII antagonist hits. shares compounds with NR2F2 inh. HEK293 Gal4-VP16 luciferase reporter, luminescence. inhibition, % at 8.5 µM. 25% of 2,500 active. AID 687007; in the data active means inhibition above about 13%
COUP-TFII conf – COUP-TFII (NR2F2) inhibition, confirmation assay; 45% of 2,500 active; shares compounds with NR2F2 inh; AID 687008; inhibition, % at 8.5 µM; HEK293 NGFI-A luciferase reporter, luminescence;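 active means mean inhibition over three repeats above a set limit taken from the earlier primary screen, cut at about 38% in these data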;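 further: 100% = cells given the luciferase reporter alone without the COUP-TF2 vector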
Active calls of the source: *. The list is not random: actives were taken first. Their share in the collection is about 2%.

CN(C)S(=O)(=O)c1cccc(NC(=O)c2cccc(S(=O)(=O)N3CCc4ccccc43)c2)c1 was read as NR2F2 inh 42*, 697 NFkB inh -3, Gli-Sufu antag 3, GalR3 antag -7, Jurkat NFkB inh 6, Gal4-VP16 ctr -4 and COUP-TFII conf 18.
For N#Cc1cc2ccccc2nc1SCC(=O)Nc1ccc(S(=O)(=O)N2CCCC2)cc1 the results were NR2F2 inh 39*, 697 NFkB inh 15, Gli-Sufu antag 11, GalR3 antag 4, Jurkat NFkB inh 15, Gal4-VP16 ctr -8 and COUP-TFII conf 2.
For CC(C)(C)NCC(=Cc1ccccc1)C(=O)c1ccccc1 the results were NR2F2 inh 72*, Gli-Sufu antag 17, GalR3 antag -1, Gal4-VP16 ctr 48* and COUP-TFII conf 80*.
Screening Nc1ccc2nc(SCC(=O)N3CCN(c4ccccc4)CC3)sc2c1 returned NR2F2 inh 55*, 697 NFkB inh -122, Gli-Sufu antag 5, GalR3 antag 0, Jurkat NFkB inh 35, Gal4-VP16 ctr -10 and COUP-TFII conf 29.
`COC(=O)c1cc(-c2cc3ccccc3s2)c(=O)n2c1CCC2` gave NR2F2 inh 3.
`C/C(CCC12CC3CC(CC(C3)C1)C2)=N\NC(N)=S` gave NR2F2 inh 14, 697 NFkB inh 20, Gli-Sufu antag 40, GalR3 antag -5 and Jurkat NFkB inh 11.
For CCOC(=O)Nc1ccc2c(c1)OCO2 the results were NR2F2 inh -54, 697 NFkB inh -54, Gli-Sufu antag -41, GalR3 antag -8 and Jurkat NFkB inh -30.
Screening CC(C)(C)C(=O)NCCCc1nc2ccccc2n1CCCOc1ccc(Cl)cc1 returned NR2F2 inh 60*, 697 NFkB inh -1, Gli-Sufu antag 4, GalR3 antag -2, Jurkat NFkB inh 10, Gal4-VP16 ctr 0 and COUP-TFII conf 22.
`O=C1/C(=C\c2ccccc2)CN(C(=O)CCN2CCCCC2)C/C1=C/c1ccccc1` gave NR2F2 inh 63*, Gli-Sufu antag 7, GalR3 antag -4, Gal4-VP16 ctr 64* and COUP-TFII conf 63*.
`COc1ccc(-c2cnc3c(NC(C)=O)cc(-c4cccc(NS(C)(=O)=O)c4)cn23)cc1OC` gave NR2F2 inh 99*, GalR3 antag 7, Gal4-VP16 ctr -1 and COUP-TFII conf -8.
CCc1cccc2c(C(C)c3ccccc3O)c[nH]c12 (stereo not given) was read as NR2F2 inh 7.
For O=S(=O)(NCc1ccc(F)cc1)c1ccc(-c2cnc(C3CC3)o2)cc1 the results were NR2F2 inh 19, 697 NFkB inh -19, GalR3 antag -2 and Jurkat NFkB inh 12.
CC(=O)Nc1cccc(NC(=O)/C=C/c2ccc(S(=O)(=O)N3CCOCC3)cc2)c1 was read as NR2F2 inh 2, 697 NFkB inh -8, Gli-Sufu antag -16, GalR3 antag -4 and Jurkat NFkB inh -11.
`Cc1ccc(S(=O)(=O)n2ccc3c(OCCOCCNCc4ccc(F)cc4)cccc32)cc1` gave NR2F2 inh 43*, 697 NFkB inh -26, Gli-Sufu antag 12, GalR3 antag -9, Jurkat NFkB inh 14, Gal4-VP16 ctr 0 and COUP-TFII conf 8.
CC(C)(CSc1ccccn1)NS(=O)(=O)c1ccccc1 was read as NR2F2 inh 17, 697 NFkB inh 1, Gli-Sufu antag -2, GalR3 antag -3 and Jurkat NFkB inh 5.
For NC(=O)C1CCN(c2ncc(Br)cn2)CC1 the results were NR2F2 inh 6.
Screening Cn1c(=O)cc(OCC(=O)NC2CCCCC2)c2ccccc21 returned NR2F2 inh -27, 697 NFkB inh -5, Gli-Sufu antag 3, GalR3 antag -2 and Jurkat NFkB inh -12.
`Cc1scc(C(=O)N/N=C/c2ccc([N+](=O)[O-])o2)c1C` gave NR2F2 inh 50*, 697 NFkB inh 12, GalR3 antag -1, Jurkat NFkB inh -1, Gal4-VP16 ctr 57* and COUP-TFII conf 59*.
`O=C(Cc1ccccc1)N1CCC(Oc2cccnc2)CC1` gave NR2F2 inh -17.
For Cc1ccc(-c2nnc(SCC(=O)Nc3ccccc3F)o2)cc1 the results were NR2F2 inh 64*, 697 NFkB inh -221, Gli-Sufu antag -34, GalR3 antag 4, Jurkat NFkB inh 47, Gal4-VP16 ctr 24* and COUP-TFII conf 40*.
COC(=O)[C@]1(CNS(=O)(=O)c2ccc(F)cc2)CC(=O)N(C)[C@@H]1c1ccccc1 was read as NR2F2 inh -18.
`COC(=O)c1ccc(COC(=O)c2[nH]c(C)c(C(C)=O)c2C)o1` gave NR2F2 inh 41*, 697 NFkB inh -1, Gli-Sufu antag 28, GalR3 antag 7, Jurkat NFkB inh 28, Gal4-VP16 ctr -4 and COUP-TFII conf 25.
CCn1nc(C)cc1C(=O)NC1CCCc2c1cnn2-c1ccc(C)c(C)c1 (stereo not given) was read as NR2F2 inh 54*, 697 NFkB inh -39, Gli-Sufu antag 29, GalR3 antag -7, Jurkat NFkB inh 43, Gal4-VP16 ctr -5 and COUP-TFII conf 40*.
For Cc1ccc(CNC(=O)O[C@H]2CC[C@@]34CCCN3C(=O)CCC[C@H]4C2)cc1 the results were NR2F2 inh -19.
Screening Cc1cccc(N=C2NN=C(c3ccc4c(c3)OCCO4)CS2)c1 returned NR2F2 inh -18, 697 NFkB inh -91, Gli-Sufu antag -24, GalR3 antag 1 and Jurkat NFkB inh -104.
Screening CCN(CC)c1ccc2cc(C(C)=O)c(=O)oc2c1 returned NR2F2 inh -14, 697 NFkB inh 0, Gli-Sufu antag -1, GalR3 antag -5 and Jurkat NFkB inh 2.
For CCN(CC)S(=O)(=O)c1cc(NC(=O)CCCOc2ccc(C(C)=O)cc2)ccc1C the results were NR2F2 inh 42*, 697 NFkB inh -34, Gli-Sufu antag 9, GalR3 antag 0, Jurkat NFkB inh 12, Gal4-VP16 ctr -3 and COUP-TFII conf 18.
`O=C(CCl)Nc1cc(SCC(O)CO)cc([N+](=O)[O-])c1` (stereo not given) gave NR2F2 inh 69*, Gli-Sufu antag 63*, GalR3 antag 9, Gal4-VP16 ctr 28* and COUP-TFII conf 73*.
Screening CCOC(=O)c1ccc(NC(=O)COc2ccc(S(=O)(=O)NC(C)CC)cc2)cc1 (stereo not given) returned NR2F2 inh 47*, 697 NFkB inh 5, Gli-Sufu antag 6, GalR3 antag -3, Jurkat NFkB inh 11, Gal4-VP16 ctr 0 and COUP-TFII conf 26.
